This is a sample that favours compounds with a hit; in the whole collection about 2.9% have one here.
ADAM17 inh – inhibits human ADAM17 | recombinant ADAM17, EDANS/DABCYL FRET peptide cleavage | P78536 | AID 720648 | actives 0.83% (n = 370,000) | inhibition, % at 6.95 µM;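 active means inhibition above the mean of compounds lying between control limits plus 3 SD, set per campaign, cut at about 8.5% in these data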;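 further: 0% = DMSO-only wells as the low control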
ADAM10 inh – inhibitors of human ADAM10 | actives 0.62% (n = 370,000) | inhibition, % at 7 µM | O14672 | recombinant ADAM10, EDANS/DABCYL FRET peptide cleavage, 3 h | AID 720582;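 active means inhibition above a per-campaign cutoff equal to the mean of compounds falling between control-based bounds plus 3 SD, cut at about 20% in these data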;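 further: 0% = DMSO wells while the 100% control is not disclosed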
PLCg1 inh – PLC-gamma1 (human) inhibition, primary screen; inhibition, % at 12.2 µM; P19174; purified PLC-gamma1, fluorogenic substrate, fluorescence; actives 0.84% (n = 370,000); AID 720700
PLC-beta3 inh – PLC-beta3 (human) inhibition, primary screen; Q01970; Purified PLC-beta3, fluorogenic substrate, fluorescence; inhibition, % at 12.2 µM; actives 0.18% (n = 370,000); in the data active means inhibition above about 11%;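 further: 0% = median of compound wells on plate and 100% = full blocker control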
KLK7 zymogen act – activates the human kallikrein-7 zymogen. activation, % at 7 µM. actives 0.9% (n = 370,000). P49862. purified proKLK7, EDANS-DABCYL substrate fluorescence; 100% is mature enzyme control, 0% vehicle;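 active means activation above the mean of all tested compounds plus 3 SD, computed per campaign excluding outliers beyond control limits, cut at about 13% in these data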
ADAM10 confirm – human ADAM10 inhibition, confirmation; ADAM10 QFRET peptide cleavage, EDANS fluorescence; inhibition, % at 6.95 µM; actives 1% (n = 2,100); shares compounds with ADAM10 inh;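 active means inhibition above about 20% chosen separately for each screening run, limit read from the data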;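 further: 0% = DMSO wells and 100% = marimastat wells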
ADAM17 ctr – counter-screen for ADAM10 exosite inhibitors: inhibitors of human ADAM17 | shares compounds with ADAM10 inh | ADAM17 QFRET peptide cleavage, EDANS fluorescence | inhibition, % at 6.95 µM | actives 0.5% (n = 2,100) | AID 743214;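 active means mean triplicate inhibition above the solvent-only control wells' mean plus 3 SD, cut at about 12% in these data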;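 further: 0% = DMSO wells and 100% = marimastat wells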
ADAM10 counter – counter-screen for ADAM17 exosite inhibitors: inhibitors of human ADAM10; shares compounds with ADAM17 inh; recombinant ADAM10, EDANS/DABCYL FRET peptide cleavage, 3 h; inhibition, % at 6.95 µM; actives 47% (n = 2,900);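 active means mean inhibition over the triplicate runs exceeds the activity threshold set in the earlier primary screen, cut at about 20% in these data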;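 further: 0% = DMSO wells and 100% = marimastat wells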
ADAM17 confirm – human ADAM17 inhibition, confirmation | inhibition, % at 6.95 µM | actives 65% (n = 2,900) | recombinant ADAM17, EDANS/DABCYL QFRET peptide cleavage | shares compounds with ADAM17 inh;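 active means mean inhibition across replicates above the hit cutoff set in the primary screen, cut at about 8.5% in these data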;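 further: 0% = DMSO wells and 100% = marimastat wells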
PLCg1 ctr – inhibits human PLC-gamma1 in PLC-beta3 counter-screen | inhibition, % at 12.3 µM | shares compounds with PLCg1 inh | AID 743258 | purified PLC-gamma1, fluorogenic substrate, fluorescence | actives 3.1% (n = 3,300)
PLCb3 confirm – human PLC-beta3 inhibition, confirmation; AID 743261; shares compounds with PLCg1 inh; purified PLC-beta3, fluorogenic substrate fluorescence; inhibition, % at 12.3 µM; actives 1% (n = 3,300); in the data active means inhibition above about 11%
Active calls of the source: *; . = no result given. Unless noted, no stated cut-off is given here; in the data, active means inhibition above about 9.5%; inactive means the rest.

SMILES	ADAM17 inh	ADAM10 inh	PLCg1 inh	PLC-beta3 inh	KLK7 zymogen act	ADAM10 confirm	ADAM17 ctr	ADAM10 counter	ADAM17 confirm	PLCg1 ctr	PLCb3 confirm
Cc1cccc(Nc2nc(N)c([N+](=O)[O-])c(NCc3ccco3)n2)c1	16.3*	31.0*	13.9*	7.4	-0.5	2.2	1.4	20.0*	10.3*	-1.7	-15.0
Fc1ccc(CNCc2ccco2)cc1	7.6	19.8*	12.2*	0.8	-0.5	-0.9	-0.2	.	.	-1.1	-0.5
O=C(C[C@@H]1CC[C@H](NC(=O)Cc2ccccn2)[C@@H](CO)O1)NCCc1ccccc1	-6.0	-8.3	-0.6	-1.0	-0.5	.	.	.	.	.	.
COc1cc(CNc2ncnc3c2ncn3[C@H]2CN(Cc3cccc(C(F)(F)F)c3)C[C@@H](CO)O2)cc(OC)c1OC	9.7*	22.7*	9.6*	3.1	0.1	0.6	-0.8	14.2	10.1*	-2.4	2.5
O=S(Cc1cc(Oc2ccccc2)nc(-c2ccccc2)n1)c1ccccc1 (stereo not drawn)	10.6*	26.0*	13.5*	3.8	0.3	3.5	1.1	9.8	7.0	1.1	2.5
O=C(Nc1ccccc1C(F)(F)F)c1ccc(F)c(S(=O)(=O)N2CCOCC2)c1	4.2	22.3*	13.1*	3.9	0.8	2.8	-0.3	.	.	0.7	-4.3
O=C(C(=O)N1CCC(CNS(=O)(=O)c2ccc(C(F)(F)F)cc2)CC1)c1cccs1	3.8	-0.1	1.9	-1.4	-0.4	.	.	.	.	.	.
COc1cccc(CNn2c(-c3cccc(C)c3)nc3ccccc3c2=O)c1	8.3	26.8*	5.4	11.3*	-0.4	0.2	0.7	.	.	-7.8	-6.8
N#C/C(=C(\O)c1ccco1)c1ccccn1	-2.9	6.0	-3.3	-6.9	-0.4	.	.	.	.	.	.
CCc1ccc(NC(=O)COc2ccc3c(c2)OCO3)cc1	4.0	2.8	-0.8	-9.4	0.2	.	.	.	.	.	.
Cc1nn(-c2ccccc2)c(-c2ccccc2[N+](=O)[O-])c1CC#N	-3.1	-11.2	0.3	2.9	-0.3	.	.	.	.	.	.
COc1cccc(-c2csc(NC(=O)Nc3ccccc3)n2)c1	5.1	25.1*	11.9*	-6.7	0.2	7.4	1.5	.	.	2.7	0.4
COc1ccc(C(C)=NOC(=O)c2c(-c3ccccc3Cl)noc2C)cc1CN1CCOCC1	1.9	-1.4	2.4	3.2	0.3	.	.	.	.	.	.
C[C@H](NC(=O)c1nc[nH]c1C(=O)NCc1ccccc1)C(=O)OCc1ccccc1	6.2	15.1	3.0	3.7	0.1	.	.	.	.	.	.
CCN(CC)S(=O)(=O)c1ccc(N2CCOCC2)c(NS(=O)(=O)c2cc(C(C)(C)C)ccc2C)c1	17.4*	36.4*	11.6*	6.4	0.0	2.8	1.4	31.0*	14.9*	-2.4	-26.1
CCOC(=O)c1ccc(N/C(=N\S(=O)(=O)c2ccccc2C)c2ccccc2)cc1	4.2	21.3*	10.3*	2.1	0.4	2.5	0.9	.	.	-1.7	-3.6
OCCN(Cc1ccccc1)CC(O)COc1ccc(-c2ccccc2)cc1 (stereo not drawn)	13.4*	29.9*	13.1*	5.6	0.5	3.6	1.3	30.8*	15.6*	-2.4	-3.2
CN(Cc1ccccc1)C(=O)Cn1nnc(-c2ccccc2)c1COc1ccc2ccccc2c1	20.3*	34.2*	11.2*	2.1	-0.1	7.6	1.6	25.0*	15.6*	-1.7	-4.0
